Assay results: PubChem BioAssay (NCATS)
Where “and” joins values, the source holds several entries; their conditions need not be identical. Equal values may be shown once. Records with an inconclusive call do not appear. Values without a mark were called inactive. Calls of active or inactive are those of the source. The call rests on the fitted dose curve; in most records, active means well fitted curve in the direction sought with a large enough effect; inconclusive means small, poorly fitted or top-dose-only effect, or another doubt; inactive means no such curve, though single readings can be large; an effect the other way counts as inactive or inconclusive.

The compounds below were run on Zika virus NS2B-NS3 protease (unlinked) (assay: Optimization of GU AMC qHTS for Zika virus inhibitors: Unlinked NS2B-NS3 protease assay (AID 1347151; further: nearly all actives have a fitted effect of over 80% in size;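 on activity change, negative = inhibition: 0% = no-inhibitor control and -100% = no-enzyme control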)). Conditions: recombinant ZIKV NS2B-NS3 protease, fluorogenic AMC substrate; series mostly up to 52.5 µM; activity change, negative = inhibition: at the top concentration.
In short: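 Fluorescence read-out (340 nm ex / 450 nm em) of AMC peptide cleavage, taken immediately and after 15 min at room temperature (~20% conversion). Enzyme was the unlinked NS2B–NS3 complex at 25 nM in Tris pH 8.0 buffer.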
Potency means the concentration at half of the fitted maximal effect.

Row | Compound | activity change, negative = inhibition [%] | Potency
1 | COC[C@H]1OC(=O)c2coc3c2[C@@]1(C)C1=C(C3=O)C2CCC(=O)[C@@]2(C)C[C@H]1OC(C)=O (stereo not given in full) | -5.08 | 
2 | CC(O)(CS(=O)(=O)c1ccc(F)cc1)C(=O)Nc1ccc(C#N)c(C(F)(F)F)c1 (stereo not given) | 5.18 | 
3 | CC(C)=CCOc1c2occc2cc2ccc(=O)oc12 | -12 | 
4 | CN1C[C@H](CNC(=O)OCc2ccccc2)C[C@@H]2c3cccc4c3c(cn4C)C[C@H]21 |  | 23.8 µM (active)
5 | Cc1ncc(CNC(=O)N(CCCl)N=O)c(N)n1 | -0.561 | 
6 | Fc1ccc(C(OCCN2CCN(CCCc3ccccc3)CC2)c2ccc(F)cc2)cc1 | 20.6 | 

Each compound was assayed on Zika virus NS2B-NS3 protease (linked construct) (assay: Confirmatory screen NINDS AMC qHTS for Zika virus inhibitors (AID 1347152; further: nearly all actives have a fitted effect of over 70% in size;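 on activity change, negative = inhibition: AMC fluorescence gain from cleaved Bz-Nle-KRR-AMC substrate over 15 min; top concentration of the series differs between compounds; 0% = no-inhibitor control and -100% = no-enzyme control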)). Conditions: Purified linked NS2B-NS3, AMC substrate fluorescence; series mostly up to 56.6 µM; activity change, negative = inhibition: at the top concentration.
In short: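 Linked NS2B-NS3 1 nM, Tris pH 8.0/0.01% Tween 20; cpd 15 min RT dark; + Nle-KRR-AMC 10 µM (Km 18.3 µM); read 0 and 15 min, 340/450 nm; %inh vs controls, 4-param Hill.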

Row | Compound | Potency | activity change, negative = inhibition [%]
7 | Cc1cc(SCc2sc(-c3ccc(C(F)(F)F)c(F)c3)nc2C)ccc1OCC(=O)O | 17.1 µM (active) and 12.4 µM (active) | 
8 | Cc1ccc(-c2nc3ccc(C)cn3c2CC(=O)N(C)C)cc1 | 27.1 µM (active) | 
9 | CCN(C(C)=O)c1cccc(-c2ccnc3c(C#N)cnn23)c1 | 27.1 µM (active) | 
10 | O=C(O)C(=O)c1cn(Cc2ccccc2)c2ccc(-c3ccc(OC(F)(F)F)cc3)cc12 | 7.84 µM (active) | 
11 | CN1C[C@H](CNC(=O)OCc2ccccc2)C[C@@H]2c3cccc4c3c(cn4C)C[C@H]21 |  | -15

The compounds below were run on Zika virus NS2B-NS3 protease (unlinked complex) (assay: Confirmatory screen GU AMC qHTS for Zika virus inhibitors (AID 1347153; further: nearly all actives have a fitted effect of over 70% in size;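 on activity, negative = inhibition: percent inhibition with 0% = no inhibitor control and 100% = no enzyme control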)). Conditions: Recombinant NS2B-NS3 protease, AMC substrate fluorescence; series mostly up to 57.1 µM; activity, negative = inhibition: at the top concentration.
In short: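 Unlinked enzyme 25 nM, Tris pH 8.0/0.01% Tween 20; cpd 15 min RT, dark; + AMC substrate 10 µM (Km 18.3 µM); 340/450 nm read at t0 and 15 min; % inhibition → 4-param fit.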

Row | Compound | Potency | activity, negative = inhibition [%]
12 | Cc1cc(SCc2sc(-c3ccc(C(F)(F)F)c(F)c3)nc2C)ccc1OCC(=O)O | 19.2 µM (active) and 17.1 µM (active) | 
13 | O=C(O)C(=O)c1cn(Cc2ccccc2)c2ccc(-c3ccc(OC(F)(F)F)cc3)cc12 | 9.61 µM (active) | 
14 | CN1C[C@H](CNC(=O)OCc2ccccc2)C[C@@H]2c3cccc4c3c(cn4C)C[C@H]21 |  | 11.7

What follows are compounds tested on Zika virus NS2B-NS3 protease (assay: Primary screen GU AMC qHTS for Zika virus inhibitors (AID 1347154; further: nearly all actives have a fitted effect of over 70% in size;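 on activity change, negative = inhibition: 0% = no-inhibitor control and -100% = no-enzyme control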)). Conditions: Zika NS2B-NS3 unlinked protease, AMC fluorogenic substrate; series mostly up to 54.1 µM; activity change, negative = inhibition: at the top concentration.
In short: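 Unlinked Zika NS2B hydrophilic domain–NS3 protease complex at 25 nM in 10 mM Tris-HCl pH 8.0, 0.01% Tween 20, with an AMC peptide substrate. Fluorescence change (340/450 nm) over 15 min at room temperature, normalized to controls, fitted to 4-parameter Hill.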

Row | Compound | activity change, negative = inhibition | Potency
15 | CC(C)(C)NCC(O)c1cc(Cl)c(N)c(Cl)c1 (stereo not given) | 0.145% | 
16 | OCCOc1ccccc1 | 0.226% | 
17 | NCCc1cc(O)c(O)cc1O |  | 4.55 µM (active) and 21.2 µM (active)
18 | CCN(CC)CCN1C(=O)CN=C(c2ccccc2F)c2cc(Cl)ccc21 | 5.57% | 
19 | COc1ccc(Cc2nccc3cc(OC)c(OC)cc23)cc1OC |  | inactive
20 | CC1OC(C)OC(C)O1 (stereo not given) | -2.95% | 
21 | Cc1cc(SCc2sc(-c3ccc(C(F)(F)F)c(F)c3)nc2C)ccc1OCC(=O)O |  | 7.64 µM (active)
22 | c1ccc2c(c1)Nc1ccccc1S2 |  | inactive
23 | COc1ccc2c(c1OC)CN1CCc3cc4c(cc3C1C2)OCO4 (stereo not given) |  | inactive
24 | CN(C)CCN(C)CCc1ccc(Cl)c(Cl)c1 |  | inactive
25 | C#CCOC(C(=O)OCCN(C)C)(c1ccccc1)c1ccccc1 | 0.547% | 
26 | CCN(C(C)=O)c1cccc(-c2ccnc3c(C#N)cnn23)c1 |  | 31.6 µM (active)
27 | CC1=C2C[C@@H]3[C@@H](CC=C4C[C@@H](O)CC[C@@]43C)[C@@H]2CC[C@]12O[C@H]1C[C@H](C)CN[C@H]1[C@H]2C | 7.72% | 
28 | CC(=O)Nc1cc([As](=O)(O)O)ccc1O | -7.34% | 
29 | COC[C@H]1OC(=O)c2coc3c2[C@@]1(C)C1=C(C3=O)C2CCC(=O)[C@@]2(C)C[C@H]1OC(C)=O (stereo not given in full) |  | inactive
30 | Clc1ccc(CCC(Cn2ccnc2)Sc2c(Cl)cccc2Cl)cc1 (stereo not given) |  | inactive
31 | C=C1C[C@@H]2[C@H](CC[C@]3(C)C(=O)CC[C@@H]23)[C@@]2(C)C=CC(=O)C=C12 | -2.51% | 
32 | CCCN1CCC[C@@H]2Cc3nc(N)ncc3C[C@H]21 | -7.89% | 

Row | Compound | activity change, negative = inhibition | Potency
33 | CN(C)CCc1ccc(O)cc1 |  | inactive
34 | C=C1CC[C@@]2(O)[C@H]3Cc4ccc(O)c5c4[C@@]2(CCN3CC2CC2)[C@H]1O5 | 4.74% | 
35 | O=[N+]([O-])c1cc([As](=O)(O)O)ccc1O | -1.67% | 
36 | FC(F)(F)c1cccc(C2=CCN(CCc3ccc4ccccc4c3)CC2)c1 |  | inactive
37 | CCC(COC(=O)c1cc(OC)c(OC)c(OC)c1)(c1ccccc1)N(C)C (stereo not given) | -6.15% | 
38 | C[C@]12CCC(=O)C(O)=C1CC[C@@H]1[C@@H]2CC[C@]2(C)C(=O)CC[C@@H]12 | -1.04% | 
39 | CN1C[C@H](CNC(=O)OCc2ccccc2)C[C@@H]2c3cccc4c3c(cn4C)C[C@H]21 | -9.16% | 
40 | CC(C)=CC1C(C(=O)OCc2cccc(Oc3ccccc3)c2)C1(C)C (stereo not given) | -10.3% | 
41 | Cc1ncc(CNC(=O)N(CCCl)N=O)c(N)n1 | -2.09% | 
42 | C=CCN1CC[C@]23c4c5ccc(O)c4O[C@H]2C(=O)CC[C@@]3(O)[C@H]1C5 | -0.604% | 
43 | CC(C)NCC(O)c1ccccc1Cl (stereo not given) | -3.79% | 
44 | CC1NCCOC1c1ccccc1 (stereo not given) | 1.25% | 
45 | N[C@@H]1C[C@H]1c1ccccc1 | -3.34% | 
46 | CCC(C(N)=O)N1CCCC1=O (stereo not given) |  | inactive
47 | CC(C)(N)Cc1ccc(Cl)cc1 | -3.06% | 
48 | Fc1ccc(C(OCCN2CCN(CCCc3ccccc3)CC2)c2ccc(F)cc2)cc1 |  | inactive
49 | Oc1cccc2cccnc12 | -9% [at 104 µM] | 
50 | Oc1ccc(Cl)cc1Cc1ccccc1 | -15.4% | 
